Screen size: about 16,000 compounds; about 4,000 (25%) were called active. Not shown: some 26% with an inconclusive outcome. Calls follow the shape of the dose curve; as a rule, active = well fitted curve in the direction sought with a large enough effect; inconclusive = small, poorly fitted or top-dose-only effect, or effect the other way; inactive = no such curve, though single readings can be large or run the other way. The list is a sample of the results.
Biological target: Cytochrome P450 2C9 (Homo sapiens) (UniProt P11712)
Assay: Cytochrome panel assay with activity outcomes
Settings: recombinant CYP, pro-luciferin dealkylation, luminescence, p450-cyp2c9; series mostly up to 57.1 µM; activity, negative = inhibition: at the top concentration
% is scaled to controls: 0 for no effect and ±100 for the full control effect.

Chain of Cytochrome P450 2C9 (Homo sapiens) (P11712 whole entry, looked up): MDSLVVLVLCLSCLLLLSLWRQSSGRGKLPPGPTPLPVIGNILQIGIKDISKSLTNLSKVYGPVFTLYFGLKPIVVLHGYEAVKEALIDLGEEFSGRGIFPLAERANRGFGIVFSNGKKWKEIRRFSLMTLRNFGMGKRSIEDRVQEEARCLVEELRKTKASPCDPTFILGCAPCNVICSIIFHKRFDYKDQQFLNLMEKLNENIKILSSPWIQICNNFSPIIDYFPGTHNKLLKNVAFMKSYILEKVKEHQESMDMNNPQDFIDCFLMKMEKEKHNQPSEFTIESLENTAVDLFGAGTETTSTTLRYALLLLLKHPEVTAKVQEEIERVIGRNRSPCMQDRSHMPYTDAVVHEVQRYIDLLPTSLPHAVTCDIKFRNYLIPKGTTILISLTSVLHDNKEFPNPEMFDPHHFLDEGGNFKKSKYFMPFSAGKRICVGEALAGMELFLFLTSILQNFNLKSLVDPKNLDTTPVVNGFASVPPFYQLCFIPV

activity, negative = inhibition, inactive:
C/C(=N\NC(=O)c1ccc(Cl)cc1)c1cccc(NC(=O)C(C)C)c1 -11.6%
O=C1C=C(NCC2CCCO2)C2(CCCCC2)O1 (configuration not stated) -9.85%
NC(=O)CN1CCOCCOCCOCCOCCOCC1 -26.1%
CCN(CC)c1ccc(NC(=O)CSc2nnc3nc(C)cc(C)n23)cc1 -15.7%
CO[C@@H]1COC(=O)C/C=C\[C@H](C)[C@H](OC)COC(=O)[C@H]2CCCN2C(=O)C/C=C\[C@H]1C 13.8% [at 11.4 µM]
Cc1ccc(C)c(NC(=O)Cn2nnc(C(=O)NCc3cccs3)c2N)c1 -22%
O=[N+]([O-])c1cccc2cn[nH]c12 3.18%
Cc1ccccc1-n1c(=O)cc(N2CC(C)OC(C)C2)[nH]c1=O (configuration not stated) -1.49%
C[C@@H]1CN2[C@H](c3ccc(Br)cc3)[C@H](C)CC[C@H]2C(=O)O1 -3.17% [at 11.4 µM]
N=C(N)c1ccc(N=Nc2c(O)ccc3c2[nH]c2ccccc23)cc1 -5.45% [at 11.4 µM]
Cc1ccc2nc(N/N=C\c3cccc(C)n3)cc(C)c2c1 7.2% [at 11.4 µM]
O=C(c1ccco1)N1CCC2(CC1)CN(c1ccccn1)C2 2.21%
CC1CCN(CC[C@H]2CCCN2S(=O)(=O)c2cccc(O)c2)CC1 -3.33%
Cn1cccc1C(=O)N1CCC2(CC1)CN(Cc1ccc(C#N)cc1)C2 17.7%
CC(C)n1nnc2ccccc2c1=O -24.8%
CO[C@H]1COC(=O)[C@@H](C)COC(=O)[C@@H](COCc2ccccc2)NC(=O)C/C=C\[C@H]1C 6.52% [at 11.4 µM]
Cn1cccc1C(=O)N1CCC[C@@]2(CCN(Cc3ccc(C#N)cc3)C2)C1 14.1%
O=C(NNS(=O)(=O)c1ccc(Cl)cc1)C1CCN(Cc2ccccc2)CC1 -17.3%
CN(C)c1ncc2nc(-c3ccc(Cl)cc3)c(=O)n(Cc3cccs3)c2n1 -13.6%
C[C@H](N)C1CCC(C(=O)Nc2ccncc2)CC1 (some centres not stated) -14.4%
NC1=NC2(CCCCC2)N=C(Nc2ccc(F)cc2F)N1 3.62%
C[C@@]12C=CC(=O)C=C1CC[C@@H]1[C@@H]2[C@H](O)C[C@]2(C)[C@@H]1CC[C@]2(O)C(=O)CO 21.5% [at 25.6 µM]
O=C1CN(c2nc(-c3ccccc3)c3cc(Br)ccc3n2)c2ccccc2N1 -13.7%
O=C(Nc1ccccc1)N1CCCC2(CCN(C(=O)c3csnn3)CC2)C1 -12.1%
CCOc1cccc2cc(C(N)=O)c(=NCc3ccccc3)oc12 -15.9%
CCC1CCc2c(c3ccccc3[nH]c2=O)O1 (configuration not stated) -24.7%
COc1cccc([C@H]2Oc3ccc(OC)cc3/C(=N\O[C@@H]3O[C@H](COC(C)=O)[C@H](OC(C)=O)[C@H](OC(C)=O)[C@H]3OC(C)=O)[C@@H]2O)c1 -12.6% [at 11.4 µM]
O=C(Nc1cccc(F)c1)N1CCC2(CC1)CCN(C(=O)c1ccco1)CC2 -25.9%
N=C(N)SCCSC(=N)N -1.93% [at 11.4 µM]
COc1ccc(NC(=O)N2CC3(CCN(C(=O)c4ccc(OC)cc4)CC3)C2)cc1 9.75%
COCCNC(=O)CCn1nc(-c2ccc(Cl)cc2)ccc1=O -24.3%
O=C(CCc1nc2ccccc2c(=O)[nH]1)OCC(=O)N1CCN(S(=O)(=O)c2ccccc2)CC1 8.87%
Cc1ccc(-n2c(C)nnc2SCC(=O)N2CCc3ccccc3C2)cc1C 11.9%
COc1ccc(CNc2ccnc(-c3ccccc3Cl)n2)c(OC)c1 -11.5% [at 2.29 µM]
CC1CCC2(CC1)N=C(N)Nc1nc3ccccc3n12 (configuration not stated) -29.6%
Cc1ccc(C(=O)NN2CCOCC2)cc1 -10.7%

AC50, active:
COc1cccc(Cn2c(=O)c(-c3ccccc3)nc3cnc(OC)nc32)c1 12.6 µM
COc1ccc(Oc2ncc3ncc(=O)n(Cc4cccs4)c3n2)cc1 15.8 µM
CN(C)CCn1c(=O)n(Cc2ccco2)c(=O)c2c3c(sc21)CCCCC3 14.1 µM
CCc1ccc(N2CC(C(=O)NC3=NCCS3)CC2=O)cc1 (configuration not stated) 12.6 µM
O=C(Nc1ccc(F)cc1)c1cc(S(=O)(=O)N2CCCCC2)cs1 12.6 µM
CC1(C)CC(=O)C(C(C#Cc2ccccc2)C2=C(O)CC(C)(C)CC2=O)=C(O)C1 15.8 µM
COC(=O)c1sccc1NC(=O)c1cc(-c2ccc(C)cc2)nc2ccccc12 3.98 µM
N#C/C(=C/c1cccc(C(F)(F)F)c1)c1nc(CCN2C(=O)c3ccccc3C2=O)cs1 0.178 µM
CCNc1ncc2nc(CCc3ccccc3)c(=O)n(CCC#N)c2n1 6.31 µM
Cc1nc2c(n1C1CCCCC1)C(=O)c1ccccc1C2=O 15.8 µM
N#CC(c1ccc(Cl)cc1)(c1ncc(C(F)(F)F)cc1Cl)N1CCOCC1 (configuration not stated) 10 µM
Cc1ccc(NC(=S)NC(=O)c2c(-c3ccccc3Cl)noc2C)cc1 1.41 µM
O=C(CCCNS(=O)(=O)c1cccc2nsnc12)NCCc1ccccc1 11.2 µM
O=C(c1cc(C(F)(F)F)cc(C(F)(F)F)c1)N1CCC2(CC1)CN(Cc1ccncc1)C2 10 µM
COc1ccccc1CNC(=O)Cn1nnc(-c2ccncc2)n1 7.94 µM
O=C1N(c2ccccc2)c2ccccc2C1(Cc1ccncc1)Cc1ccncc1 7.94 µM
Cc1ccc(N2C(=O)C(Cl)=C(NCc3ccccc3)C2=O)c(C)c1 5.62 µM
CN(C)S(=O)(=O)Oc1cccc(C(=O)Nc2ccccc2Cl)c1 5.01 µM
CCCC[C@H]1C[C@@H]1[C@@H]1N(P(=O)(c2ccccc2)c2ccccc2)[C@](CO)(c2ccccc2)CC12CC2 15.8 µM
C#CCn1c(S(=O)(=O)Cc2ccc(OC)cc2)nc(-c2ccccc2)c1-c1ccccc1 2.82 µM
Cc1cc(OC(=O)c2ccc(Cl)cc2Cl)nc(C)n1 5.62 µM

Reference: PubChem BioAssay AID1851 (National Center for Advancing Translational Sciences (NCATS), 2009)
